Test results reported in PubChem BioAssay AID1159580 (chemical genetic matrix, 2015).
Out of some 5,500 compounds screened, about 2,000 (36%) were called active. Not shown: some 18% with an inconclusive outcome. Cut-off read from the data, not from the text of the source: active = normalized growth mostly below about 0.91 (no sharp cut-off); inconclusive = no clear call, values can overlap the other calls; inactive = mostly above about 0.92. The list shows a part of the results.

Assay: chemical genetic growth profiling, strain panel (AID 1159580);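 note: tested at 20 µM; growth read once vehicle control cultures reached saturation at 30 °C; 1 = growth at the plate median or of vehicle wells; lower values mean less growth of the strain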
Details: growth OD

Measured: normalized growth

CCC(=O)Nc1ccc(Cl)c(Cl)c1
inactive: S. cerevisiae deletion strains, locus YJR043C, strain POL32, stronger effect = lower value 0.931 | S. cerevisiae deletion strains, locus YJR075W, strain HOC1, stronger effect = lower value 0.965 | S. cerevisiae deletion strains, locus YKL009W, strain mrt4, stronger effect = lower value 0.976 | S. cerevisiae deletion strains, locus YKL068W, stronger effect = lower value 0.999 | S. cerevisiae deletion strains, locus YKL085W, strain MDH1 (second series), stronger effect = lower value 0.999 | S. cerevisiae deletion strains, locus YKL085W, strain MDH1, stronger effect = lower value 0.999 | S. cerevisiae deletion strains, locus YKL160W, strain elf1, stronger effect = lower value 0.984 | S. cerevisiae deletion strains, locus YKL190W, strain CNB1, stronger effect = lower value 1 | S. cerevisiae deletion strains, locus YKR001C, strain vps1, stronger effect = lower value 0.973 | S. cerevisiae deletion strains, locus YKR026C, strain gcn3, stronger effect = lower value 1 | S. cerevisiae deletion strains, locus YKR091W, strain srl3, stronger effect = lower value 0.982 | S. cerevisiae deletion strains, locus YLL001W, strain dnm1, stronger effect = lower value 0.99 | S. cerevisiae deletion strains, locus YLL026W, stronger effect = lower value 0.989 | S. cerevisiae deletion strains, locus YLL041C, strain sdh2, stronger effect = lower value 0.996 | S. cerevisiae deletion strains, locus YLR027C, strain aat2, stronger effect = lower value 1 | S. cerevisiae deletion strains, locus YLR039C, strain RIC1, stronger effect = lower value 1.02 | S. cerevisiae deletion strains, locus YLR058C, strain SHM2, stronger effect = lower value 1 | S. cerevisiae deletion strains, locus YLR102C, strain apc9, stronger effect = lower value 1 | S. cerevisiae deletion strains, locus YLR221C, strain rsa3, stronger effect = lower value 0.986 | S. cerevisiae deletion strains, locus YLR258W, strain gsy2, stronger effect = lower value 0.996 | S. cerevisiae deletion strains, locus YLR262C, strain YPT6 (second series), stronger effect = lower value 1 | S. cerevisiae deletion strains, locus YLR262C, strain YPT6, stronger effect = lower value 0.978 | S. cerevisiae deletion strains, locus YLR268W, strain sec22, stronger effect = lower value 0.982 | S. cerevisiae deletion strains, locus YLR320W, strain mms22, stronger effect = lower value 0.969 | S. cerevisiae deletion strains, locus YLR330W, strain CHS5, stronger effect = lower value 0.995 | S. cerevisiae deletion strains, locus YLR342W, strain FKS1 (second series), stronger effect = lower value 0.981 | S. cerevisiae deletion strains, locus YLR342W, strain FKS1, stronger effect = lower value 0.973 | S. cerevisiae deletion strains, locus YLR357W, strain rsc2, stronger effect = lower value 0.952 | S. cerevisiae deletion strains, locus YLR370C, strain arc18, stronger effect = lower value 0.985 | S. cerevisiae deletion strains, locus YLR371W, strain rom2, stronger effect = lower value 1.01 | S. cerevisiae deletion strains, locus YLR384C, strain iki3, stronger effect = lower value 1.01 | S. cerevisiae deletion strains, locus YLR418C, strain cdc73, stronger effect = lower value 0.866 | S. cerevisiae deletion strains, locus YML016C, strain PPZ1, stronger effect = lower value 0.997 | S. cerevisiae deletion strains, locus YML032C, strain rad52, stronger effect = lower value 1 | S. cerevisiae deletion strains, locus YML120C, strain ndi1, stronger effect = lower value 1 | S. cerevisiae deletion strains, locus YML124C, strain tub3, stronger effect = lower value 1 | S. cerevisiae deletion strains, locus YMR058W, strain fet3, stronger effect = lower value 0.993 | S. cerevisiae deletion strains, locus YMR078C, strain ctf18, stronger effect = lower value 1 | S. cerevisiae deletion strains, locus YMR125W, strain sto1, stronger effect = lower value 0.98 | S. cerevisiae deletion strains, locus YMR129W, stronger effect = lower value 0.98 | S. cerevisiae deletion strains, locus YMR205C, strain PFK2, stronger effect = lower value 0.958 | S. cerevisiae deletion strains, locus YMR223W, strain ubp8, stronger effect = lower value 1 | S. cerevisiae deletion strains, locus YMR231W, strain pep5, stronger effect = lower value 0.997 | S. cerevisiae deletion strains, locus YMR263W, strain SAP30, stronger effect = lower value 0.986 | S. cerevisiae deletion strains, locus YMR307W, strain GAS1, stronger effect = lower value 0.843 | S. cerevisiae deletion strains, locus YNL067W, strain RPL9B, stronger effect = lower value 0.965 | S. cerevisiae deletion strains, locus YNL071W, strain lat1, stronger effect = lower value 0.987 | S. cerevisiae deletion strains, locus YNL128W, strain TEP1, stronger effect = lower value 0.988 | S. cerevisiae deletion strains, locus YNL153C, strain GIM3, stronger effect = lower value 0.988 | S. cerevisiae deletion strains, locus YNL209W, strain ssb2, stronger effect = lower value 0.988 | S. cerevisiae deletion strains, locus YNL233W, strain BNI4, stronger effect = lower value 0.976 | S. cerevisiae deletion strains, locus YNL248C, strain rpa49, stronger effect = lower value 0.991 | S. cerevisiae deletion strains, locus YNL250W, strain rad50, stronger effect = lower value 1.01 | S. cerevisiae deletion strains, locus YNL271C, strain bni1, stronger effect = lower value 1.01 | S. cerevisiae deletion strains, locus YNL298W, strain CLA4, stronger effect = lower value 0.995 | S. cerevisiae deletion strains, locus YNL307C, strain MCK1, stronger effect = lower value 0.992 | S. cerevisiae deletion strains, locus YNL322C, strain KRE1 (second series), stronger effect = lower value 0.987 | S. cerevisiae deletion strains, locus YNL322C, strain KRE1, stronger effect = lower value 0.995 | S. cerevisiae deletion strains, locus YNR049C, strain mso1, stronger effect = lower value 0.994 | S. cerevisiae deletion strains, locus YNR052C, strain pop2, stronger effect = lower value 1.02 | S. cerevisiae deletion strains, locus YOL006C, strain TOP1, stronger effect = lower value 0.885 | S. cerevisiae deletion strains, locus YOL012C, strain htz1 0.818 | S. cerevisiae deletion strains, locus YOL147C, strain pex11, stronger effect = lower value 0.999 | S. cerevisiae deletion strains, locus YOR001W, strain rrp6, stronger effect = lower value 0.994 | S. cerevisiae deletion strains, locus YOR061W, strain CKA2, stronger effect = lower value 0.997 | S. cerevisiae deletion strains, locus YOR069W, strain VPS5, stronger effect = lower value 1.01 | S. cerevisiae deletion strains, locus YOR070C, strain gyp1, stronger effect = lower value 0.998 | S. cerevisiae deletion strains, locus YOR080W, strain dia2, stronger effect = lower value 0.956 | S. cerevisiae deletion strains, locus YOR083W, strain WHI5, stronger effect = lower value 0.994 | S. cerevisiae deletion strains, locus YOR106W, strain vam3, stronger effect = lower value 0.988 | S. cerevisiae deletion strains, locus YOR136W, strain idh2, stronger effect = lower value 0.998 | S. cerevisiae deletion strains, locus YOR144C, strain elg1, stronger effect = lower value 0.995 | S. cerevisiae deletion strains, locus YOR184W, strain ser1, stronger effect = lower value 0.977 | S. cerevisiae deletion strains, locus YOR265W, strain rbl2, stronger effect = lower value 0.995 | S. cerevisiae deletion strains, locus YOR270C, strain vph1, stronger effect = lower value 0.992 | S. cerevisiae deletion strains, locus YOR290C, strain snf2, stronger effect = lower value 0.988 | S. cerevisiae deletion strains, locus YOR316C, strain cot1, stronger effect = lower value 1.01 | S. cerevisiae deletion strains, locus YPL051W, strain arl3, stronger effect = lower value 0.994 | S. cerevisiae deletion strains, locus YPL055C, strain LGE1, stronger effect = lower value 0.904 | S. cerevisiae deletion strains, locus YPL078C, strain atp4, stronger effect = lower value 0.988 | S. cerevisiae deletion strains, locus YPL106C, strain sse1, stronger effect = lower value 0.952 | S. cerevisiae deletion strains, locus YPL240C, strain hsp82, stronger effect = lower value 0.968 | S. cerevisiae deletion strains, locus YPL241C, strain CIN2, stronger effect = lower value 0.993 | S. cerevisiae deletion strains, locus YPR119W, strain clb2, stronger effect = lower value 1 | S. cerevisiae deletion strains, locus YPR141C, strain kar3, stronger effect = lower value 1.01 | S. cerevisiae deletion strains, locus YPR163C, strain tif3, stronger effect = lower value 0.997 | S. cerevisiae deletion strains, locus YPR167C, strain met16, stronger effect = lower value 1 | S. cerevisiae deletion strains, strain wtn01, stronger effect = lower value 1 | S. cerevisiae strains, strain wild type, stronger effect = lower value 0.994
